Measurements: ChEMBL document CHEMBL1961873, “Compounds: GSK PKIS; Assays: Nanosyn kinase panel” (2012)

Assays:
[1] = target: Calcium/calmodulin-dependent protein kinase type II subunit alpha (Homo sapiens) (UniProt Q9UQM7); conditions: at 1 µM;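 also: reported value is a mean percent inhibition of CAMK2A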
[2] = target: Calcium/calmodulin-dependent protein kinase type II subunit delta (Homo sapiens) (UniProt Q13557); conditions: at 0.1 µM
[3] = target: Calcium/calmodulin-dependent protein kinase type II subunit delta (Homo sapiens) (UniProt Q13557); conditions: at 1 µM
[4] = target: T1, Calcium/calmodulin-dependent protein kinase type IV (Homo sapiens) (UniProt Q16566); conditions: at 0.1 µM
T1 sequence (whole entry): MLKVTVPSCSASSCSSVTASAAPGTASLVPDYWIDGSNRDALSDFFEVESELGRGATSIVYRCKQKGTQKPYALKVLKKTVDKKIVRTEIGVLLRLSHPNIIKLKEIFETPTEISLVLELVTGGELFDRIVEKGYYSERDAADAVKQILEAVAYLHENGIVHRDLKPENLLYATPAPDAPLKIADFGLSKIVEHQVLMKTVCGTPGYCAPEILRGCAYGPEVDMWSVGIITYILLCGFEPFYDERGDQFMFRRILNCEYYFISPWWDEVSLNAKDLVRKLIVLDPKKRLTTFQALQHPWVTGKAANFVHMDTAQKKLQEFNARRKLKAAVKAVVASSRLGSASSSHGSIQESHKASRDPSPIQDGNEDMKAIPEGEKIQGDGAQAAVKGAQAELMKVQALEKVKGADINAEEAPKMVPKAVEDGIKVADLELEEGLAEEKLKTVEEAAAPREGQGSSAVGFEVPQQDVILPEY

[5] = target: T1, Calcium/calmodulin-dependent protein kinase type IV (Homo sapiens); conditions: at 1 µM
[6] = target: T2, Serine/threonine-protein kinase Chk1 (Homo sapiens) (UniProt O14757); conditions: at 0.1 µM
T2 sequence (whole entry): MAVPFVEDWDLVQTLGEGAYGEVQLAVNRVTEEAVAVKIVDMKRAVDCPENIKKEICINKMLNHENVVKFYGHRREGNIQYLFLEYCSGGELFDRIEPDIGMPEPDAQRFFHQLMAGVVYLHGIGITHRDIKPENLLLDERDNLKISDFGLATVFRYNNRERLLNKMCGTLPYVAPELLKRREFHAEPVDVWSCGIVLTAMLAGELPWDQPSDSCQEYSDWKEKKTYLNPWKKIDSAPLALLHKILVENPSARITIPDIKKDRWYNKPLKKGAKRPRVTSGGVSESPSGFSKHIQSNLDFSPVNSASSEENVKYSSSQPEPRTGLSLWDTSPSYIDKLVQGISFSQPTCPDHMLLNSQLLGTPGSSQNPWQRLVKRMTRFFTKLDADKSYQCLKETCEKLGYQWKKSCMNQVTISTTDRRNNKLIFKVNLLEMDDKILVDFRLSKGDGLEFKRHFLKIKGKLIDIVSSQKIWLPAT

[7] = target: T2, Serine/threonine-protein kinase Chk1 (Homo sapiens); conditions: at 1 µM
[8] = target: Serine/threonine-protein kinase Chk2 (Homo sapiens) (UniProt O96017); conditions: at 0.1 µM
Serine/threonine-protein kinase Chk2 (Homo sapiens), sequence (O96017 whole entry): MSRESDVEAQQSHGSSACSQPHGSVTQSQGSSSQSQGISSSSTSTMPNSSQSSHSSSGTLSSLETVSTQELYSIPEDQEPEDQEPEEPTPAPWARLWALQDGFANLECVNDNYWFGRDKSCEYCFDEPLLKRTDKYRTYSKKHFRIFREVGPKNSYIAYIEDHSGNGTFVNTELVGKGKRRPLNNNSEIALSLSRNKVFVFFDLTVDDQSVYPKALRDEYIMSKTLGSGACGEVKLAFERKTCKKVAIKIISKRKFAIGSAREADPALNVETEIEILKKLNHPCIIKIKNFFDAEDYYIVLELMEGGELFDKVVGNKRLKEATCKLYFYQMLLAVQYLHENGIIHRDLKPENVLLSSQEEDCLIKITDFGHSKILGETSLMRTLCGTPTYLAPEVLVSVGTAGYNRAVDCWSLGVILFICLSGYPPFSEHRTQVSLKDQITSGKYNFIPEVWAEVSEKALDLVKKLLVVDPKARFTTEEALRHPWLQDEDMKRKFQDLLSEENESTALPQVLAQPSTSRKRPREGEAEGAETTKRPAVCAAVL

[9] = target: Serine/threonine-protein kinase Chk2 (Homo sapiens) (UniProt O96017); conditions: at 1 µM
[10] = target: Death-associated protein kinase 1 (Homo sapiens) (UniProt P53355); conditions: at 0.1 µM
Death-associated protein kinase 1 (Homo sapiens), sequence (P53355 whole entry, looked up): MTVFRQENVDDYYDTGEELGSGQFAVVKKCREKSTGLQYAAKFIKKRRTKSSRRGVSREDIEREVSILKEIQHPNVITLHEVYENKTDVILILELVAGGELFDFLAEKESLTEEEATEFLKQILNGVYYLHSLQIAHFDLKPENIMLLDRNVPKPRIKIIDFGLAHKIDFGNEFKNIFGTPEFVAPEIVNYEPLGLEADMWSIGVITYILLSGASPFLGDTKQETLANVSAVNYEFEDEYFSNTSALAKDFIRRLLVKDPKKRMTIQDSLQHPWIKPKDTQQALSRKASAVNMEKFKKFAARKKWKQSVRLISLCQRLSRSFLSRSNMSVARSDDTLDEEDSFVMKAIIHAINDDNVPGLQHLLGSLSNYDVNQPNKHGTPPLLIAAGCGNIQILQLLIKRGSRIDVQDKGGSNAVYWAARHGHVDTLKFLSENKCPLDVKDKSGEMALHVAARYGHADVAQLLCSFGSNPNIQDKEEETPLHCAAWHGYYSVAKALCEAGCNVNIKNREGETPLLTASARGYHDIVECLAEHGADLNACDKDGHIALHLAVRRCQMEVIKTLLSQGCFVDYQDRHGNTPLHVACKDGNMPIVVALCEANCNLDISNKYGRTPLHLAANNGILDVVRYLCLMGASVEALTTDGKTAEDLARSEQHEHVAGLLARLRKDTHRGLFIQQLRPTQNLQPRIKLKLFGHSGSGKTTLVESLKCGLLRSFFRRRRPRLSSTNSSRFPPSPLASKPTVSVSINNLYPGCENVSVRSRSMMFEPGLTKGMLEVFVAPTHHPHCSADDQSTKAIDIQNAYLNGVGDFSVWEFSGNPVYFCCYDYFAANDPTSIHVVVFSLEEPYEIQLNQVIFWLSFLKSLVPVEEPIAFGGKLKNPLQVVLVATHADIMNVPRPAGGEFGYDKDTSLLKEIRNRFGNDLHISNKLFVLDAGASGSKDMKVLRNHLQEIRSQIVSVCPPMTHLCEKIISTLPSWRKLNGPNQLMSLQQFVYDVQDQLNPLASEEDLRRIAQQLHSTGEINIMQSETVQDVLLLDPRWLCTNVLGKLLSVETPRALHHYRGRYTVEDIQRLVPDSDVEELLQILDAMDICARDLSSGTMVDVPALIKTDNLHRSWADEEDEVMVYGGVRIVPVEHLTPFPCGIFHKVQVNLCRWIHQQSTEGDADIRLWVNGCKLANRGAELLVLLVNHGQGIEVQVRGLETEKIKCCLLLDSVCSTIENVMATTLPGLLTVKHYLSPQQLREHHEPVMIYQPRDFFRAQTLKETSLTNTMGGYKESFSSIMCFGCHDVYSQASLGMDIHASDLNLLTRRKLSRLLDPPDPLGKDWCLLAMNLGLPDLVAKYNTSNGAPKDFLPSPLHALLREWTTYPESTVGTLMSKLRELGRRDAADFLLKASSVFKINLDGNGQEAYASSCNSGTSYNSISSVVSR

[11] = target: Death-associated protein kinase 1 (Homo sapiens) (UniProt P53355); conditions: at 1 µM
[12] = target: T3, Serine/threonine-protein kinase DCLK2 (Homo sapiens) (UniProt Q8N568); conditions: at 0.1 µM
T3 sequence (whole entry): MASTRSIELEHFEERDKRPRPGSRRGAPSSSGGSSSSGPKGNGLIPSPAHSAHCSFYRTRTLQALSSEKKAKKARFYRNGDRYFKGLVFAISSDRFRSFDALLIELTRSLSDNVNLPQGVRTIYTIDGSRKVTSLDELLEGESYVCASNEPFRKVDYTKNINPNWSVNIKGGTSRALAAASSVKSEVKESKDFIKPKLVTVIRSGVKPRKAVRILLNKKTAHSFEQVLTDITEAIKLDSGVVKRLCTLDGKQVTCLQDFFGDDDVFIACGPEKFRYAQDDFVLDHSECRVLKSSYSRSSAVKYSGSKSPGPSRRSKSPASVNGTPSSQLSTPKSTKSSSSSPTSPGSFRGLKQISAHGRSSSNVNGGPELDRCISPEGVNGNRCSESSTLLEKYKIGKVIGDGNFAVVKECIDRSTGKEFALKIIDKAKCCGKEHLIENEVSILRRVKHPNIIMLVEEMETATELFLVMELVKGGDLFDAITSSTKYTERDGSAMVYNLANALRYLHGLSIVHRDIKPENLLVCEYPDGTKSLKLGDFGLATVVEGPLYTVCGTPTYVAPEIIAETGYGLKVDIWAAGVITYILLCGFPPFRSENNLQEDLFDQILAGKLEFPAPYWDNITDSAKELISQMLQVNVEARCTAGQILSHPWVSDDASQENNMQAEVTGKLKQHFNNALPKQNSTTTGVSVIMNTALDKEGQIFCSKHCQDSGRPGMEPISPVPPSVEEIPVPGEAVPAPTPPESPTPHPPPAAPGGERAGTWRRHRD

[13] = target: T3, Serine/threonine-protein kinase DCLK2 (Homo sapiens); conditions: at 1 µM
[14] = target: MAP kinase-activated protein kinase 2 (Homo sapiens) (UniProt P49137); conditions: at 0.1 µM
MAP kinase-activated protein kinase 2 (Homo sapiens), sequence (P49137 whole entry, looked up): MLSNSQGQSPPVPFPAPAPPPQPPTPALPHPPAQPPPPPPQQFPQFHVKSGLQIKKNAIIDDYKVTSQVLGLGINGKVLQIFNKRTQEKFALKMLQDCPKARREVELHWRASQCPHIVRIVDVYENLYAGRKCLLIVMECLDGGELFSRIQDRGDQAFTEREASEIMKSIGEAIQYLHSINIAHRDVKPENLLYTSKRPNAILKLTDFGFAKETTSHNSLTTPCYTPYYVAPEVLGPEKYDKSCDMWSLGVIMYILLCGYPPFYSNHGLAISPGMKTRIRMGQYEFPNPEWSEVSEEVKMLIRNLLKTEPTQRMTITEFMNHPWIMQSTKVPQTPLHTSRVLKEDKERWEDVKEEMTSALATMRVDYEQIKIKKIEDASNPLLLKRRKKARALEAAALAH

[15] = target: MAP kinase-activated protein kinase 2 (Homo sapiens) (UniProt P49137); conditions: at 1 µM
[16] = target: MAP kinase-activated protein kinase 3 (Homo sapiens) (UniProt Q16644); conditions: at 0.1 µM
[17] = target: MAP kinase-activated protein kinase 3 (Homo sapiens) (UniProt Q16644); conditions: at 1 µM
[18] = target: Serine/threonine-protein kinase MARK1 (Homo sapiens) (UniProt Q9P0L2); conditions: at 0.1 µM
Serine/threonine-protein kinase MARK1 (Homo sapiens), sequence (Q9P0L2 whole entry, looked up): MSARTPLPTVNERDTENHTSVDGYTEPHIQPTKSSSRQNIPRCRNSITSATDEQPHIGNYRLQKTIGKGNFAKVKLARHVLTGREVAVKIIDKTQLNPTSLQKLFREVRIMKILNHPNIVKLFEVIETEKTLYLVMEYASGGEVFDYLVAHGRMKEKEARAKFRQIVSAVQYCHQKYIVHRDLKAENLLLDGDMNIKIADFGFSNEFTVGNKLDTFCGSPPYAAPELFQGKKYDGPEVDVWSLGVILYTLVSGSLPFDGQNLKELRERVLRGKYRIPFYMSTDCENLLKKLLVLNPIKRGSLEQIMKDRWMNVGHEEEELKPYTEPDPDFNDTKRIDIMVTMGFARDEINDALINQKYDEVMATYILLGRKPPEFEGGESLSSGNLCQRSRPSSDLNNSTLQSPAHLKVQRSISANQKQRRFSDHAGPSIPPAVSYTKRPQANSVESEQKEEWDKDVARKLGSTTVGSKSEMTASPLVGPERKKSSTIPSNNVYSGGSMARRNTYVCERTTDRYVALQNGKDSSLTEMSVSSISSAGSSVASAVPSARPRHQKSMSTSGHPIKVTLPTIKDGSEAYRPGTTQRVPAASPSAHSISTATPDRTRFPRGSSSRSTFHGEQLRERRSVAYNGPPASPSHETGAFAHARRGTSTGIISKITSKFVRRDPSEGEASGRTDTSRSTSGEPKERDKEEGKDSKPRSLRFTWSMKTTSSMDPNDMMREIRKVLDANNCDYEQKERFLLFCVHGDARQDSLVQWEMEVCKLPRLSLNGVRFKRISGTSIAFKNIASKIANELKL

[19] = target: Serine/threonine-protein kinase MARK1 (Homo sapiens) (UniProt Q9P0L2); conditions: at 1 µM
[20] = target: MAP/microtubule affinity-regulating kinase 3 (Homo sapiens) (UniProt P27448); conditions: at 0.1 µM;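 also: mean percent inhibition of MARK3 kinase activity, measured within the GSK PKIS screening panel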
MAP/microtubule affinity-regulating kinase 3 (Homo sapiens), sequence (P27448 whole entry, looked up): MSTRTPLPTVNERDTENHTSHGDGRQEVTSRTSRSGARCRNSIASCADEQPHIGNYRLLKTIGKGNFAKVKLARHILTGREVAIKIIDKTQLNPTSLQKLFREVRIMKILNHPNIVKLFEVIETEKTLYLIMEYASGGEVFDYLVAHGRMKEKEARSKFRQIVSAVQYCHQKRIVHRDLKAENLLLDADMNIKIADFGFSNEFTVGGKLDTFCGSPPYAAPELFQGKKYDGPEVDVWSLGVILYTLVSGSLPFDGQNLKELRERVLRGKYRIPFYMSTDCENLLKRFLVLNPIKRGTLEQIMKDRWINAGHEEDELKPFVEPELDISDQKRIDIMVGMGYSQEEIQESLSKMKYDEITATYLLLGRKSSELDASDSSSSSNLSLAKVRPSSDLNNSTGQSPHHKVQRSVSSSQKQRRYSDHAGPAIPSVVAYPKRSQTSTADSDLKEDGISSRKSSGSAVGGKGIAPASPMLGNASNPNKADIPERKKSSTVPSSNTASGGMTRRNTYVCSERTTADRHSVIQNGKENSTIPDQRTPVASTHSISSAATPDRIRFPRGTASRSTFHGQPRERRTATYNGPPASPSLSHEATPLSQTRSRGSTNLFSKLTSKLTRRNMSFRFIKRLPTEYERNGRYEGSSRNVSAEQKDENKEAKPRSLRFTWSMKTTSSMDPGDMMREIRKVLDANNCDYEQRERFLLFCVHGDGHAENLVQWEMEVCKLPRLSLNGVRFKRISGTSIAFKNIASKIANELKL

Calcium/calmodulin-dependent protein kinase type II subunit alpha (Homo sapiens), sequence (Q9UQM7 whole entry): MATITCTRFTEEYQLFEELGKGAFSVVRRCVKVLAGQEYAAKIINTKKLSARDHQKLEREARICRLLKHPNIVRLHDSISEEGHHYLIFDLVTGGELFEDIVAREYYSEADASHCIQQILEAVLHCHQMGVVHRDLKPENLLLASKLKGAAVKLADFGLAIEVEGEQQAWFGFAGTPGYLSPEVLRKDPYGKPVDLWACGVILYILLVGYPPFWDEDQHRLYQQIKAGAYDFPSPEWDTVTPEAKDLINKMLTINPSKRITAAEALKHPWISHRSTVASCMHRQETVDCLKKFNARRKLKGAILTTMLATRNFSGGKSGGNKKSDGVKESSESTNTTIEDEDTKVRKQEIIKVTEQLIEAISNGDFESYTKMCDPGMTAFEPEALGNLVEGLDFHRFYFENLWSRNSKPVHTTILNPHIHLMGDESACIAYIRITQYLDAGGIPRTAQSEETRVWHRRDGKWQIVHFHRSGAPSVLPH
Calcium/calmodulin-dependent protein kinase type II subunit delta (Homo sapiens), sequence (Q13557 whole entry): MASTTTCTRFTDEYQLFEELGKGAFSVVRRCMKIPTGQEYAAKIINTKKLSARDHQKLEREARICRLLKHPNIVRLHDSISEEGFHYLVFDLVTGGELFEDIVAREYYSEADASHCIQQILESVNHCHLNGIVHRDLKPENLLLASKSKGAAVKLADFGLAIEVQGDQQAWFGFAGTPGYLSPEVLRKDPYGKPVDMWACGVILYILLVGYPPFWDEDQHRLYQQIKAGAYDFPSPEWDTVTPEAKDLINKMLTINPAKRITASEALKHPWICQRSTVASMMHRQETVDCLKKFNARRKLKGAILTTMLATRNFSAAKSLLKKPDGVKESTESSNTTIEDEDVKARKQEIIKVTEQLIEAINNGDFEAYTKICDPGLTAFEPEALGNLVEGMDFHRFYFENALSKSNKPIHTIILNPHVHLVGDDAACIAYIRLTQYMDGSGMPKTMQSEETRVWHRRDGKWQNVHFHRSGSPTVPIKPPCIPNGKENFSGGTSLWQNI

SMILES	inhibition [1] [%]	inhibition [2] [%]	inhibition [3] [%]	inhibition [4] [%]	inhibition [5] [%]	inhibition [6] [%]	inhibition [7] [%]	inhibition [8] [%]	inhibition [9] [%]	inhibition [10] [%]	inhibition [11] [%]	inhibition [12] [%]	inhibition [13] [%]	inhibition [14] [%]	inhibition [15] [%]	inhibition [16] [%]	inhibition [17] [%]	inhibition [18] [%]	inhibition [19] [%]	inhibition [20] [%]
Nc1nonc1-c1nc2cnccc2n1C1CCCCC1	0.68	-1.42	4.05	1.07	1.19	-0.67	1.88	-2	-1.47	-1.34	-1.97	-0.3	1.52	-1.18	-1.08	-2.2	-2.76	2.89	16.5	4.04
NC(=O)c1sc(-n2cnc3cc(C(F)(F)F)ccc32)cc1OCc1ccccc1Br	-0.17	2.18	1.35	2.89	1.08	-0.06	0.96	1.22	0.32	1.27	0	-1.23	2.52	0.61	0.42	1.71	-0.9	1.79	1.6	1.11
COc1cccc(-n2ncc3c(N/N=C/c4ccncc4)ncnc32)c1	6.87	4.21	12.8	-0.17	-1.96	3.28	5.7	2.56	4.89	4.45	4.53	2.42	1.8	2.5	1.87	3.62	4.56	4.99	9.17	5.75
NS(=O)(=O)c1ccc(N/C=C2\C(=O)Nc3ccc4ncsc4c32)cc1	3.49	4.43	16.3	-1.62	-1.06	7.84	33	4.73	19.1	5.66	9.33	0.08	5.55	2.68	2.48	7.84	10.4	13.6	53.8	8.01
COc1cccc(COc2cc(-n3cnc4ccccc43)sc2C(N)=O)c1	-0.42	0.07	-0.84	2.92	-0.29	2.18	-2.21	-0.72	-0.59	1.92	1.02	-0.3	0.3	-0.08	-1.3	2.28	3.61	0.58	1.16	2.28
CCn1c(-c2nonc2N)nc2c(C#CC(C)(C)O)nc(O[C@@H](CN)c3ccccc3)cc21	1.68	-0.76	14.3	-0.23	4.51	-3.48	31.1	2.31	26.7	-0.91	2.31	6.73	18.5	-0.97	-1	-3.02	-0.47	77.2	93.1	83.3
NS(=O)(=O)c1ccc(-c2ccc3c(NC(=O)C4CC4)n[nH]c3c2)cc1	3.21	2.57	3.65	0.18	0.35	1.61	4.16	1.56	2.29	3.27	4.32	0.37	0.39	1.09	0.96	2.61	2.69	1.75	2.18	2.65
CCn1c(-c2nonc2N)nc2c(C#CC(C)(C)O)ncc(OC[C@@H]3CCCN3)c21	-2.05	0.64	0.35	0.16	-0.65	-1.63	2.95	0.37	1.08	1.35	0.89	-1.55	2.93	-0.56	-0.71	-0.39	-0.82	13.8	61.1	14.9
Fc1ccc(-c2ncn(C3CCNCC3)c2-c2ccnc(Oc3ccccc3)n2)cc1	-2.16	1.37	2.5	-1.82	-2.43	-1.72	0.04	1.16	1.46	-0.62	-1.87	-4.56	-2.43	0.07	-0.82	31.3	33.4	0.45	0.99	0.57
Cc1cc(-c2ccco2)cc(C)c1/C=C/c1cncc(-c2nn[nH]n2)c1	-0.97	-0.09	0.35	1.45	1.06	-8.36	-1.92	-0.74	-0.4	1.92	0.04	-1.22	0.25	0.52	0.01	1.42	1.25	1.07	1.26	-0.4
COc1cc(C=NNc2ncnc3c2cnn3Cc2ccccc2)ccc1O	-4.25	-4.62	-0.47	-2.48	-3.98	-2.18	-3.22	-3.42	-3.47	-3.06	-3.68	-3.6	-3.02	-2.2	-2.27	-2.35	-1.92	-0.6	1.36	0.53
COc1cc2c(cc1Nc1nc(Nc3ccsc3C(N)=O)c3cc[nH]c3n1)N(C(=O)CN(C)C)CCC2	-4.91	3.02	13	2.85	12.1	-2.04		2.31	11.8	2.17	4.14	-2.25	0.34	-0.32	-2.2	6.83	6.01	2.48	5.99	2.11
CCn1c(-c2nonc2N)nc2c(C#CCN)ncc(OCCCN)c21	-1.33	-4.81	-4.58	-6	-5.56	-3.81	0.26	-1.17	0.23	-2.99	-3.38	-0.93	-0.65	-0.73	-0.87	-1.07	-0.66	4.42	11	6.58
CCn1c(-c2nonc2N)nc2c(C#CC(C)(C)O)ncc(OCC3CCNCC3)c21	2.25	2.49	4.75	-2.07	-2.31	-0.5	5.91	2.91	6.65	1.8	1.75	-3.05	-1.26	0.79	1.63	2.86	1.31	15.5	61.3	13
